The values that follow come from PMC4666376, “Characterisation of aptamer–target interactions by branched selection and high-throughput sequencing of SELEX pools”.

The target of the test is PAI-1 wild type, active (human, UniProt P05121 24-402). The test can be described thus: branched SELEX with high-throughput sequencing; PAI-1 immobilised on polyclonal anti-PAI-1 antibody; HBS (10 mM HEPES pH 7.4, 140 mM NaCl), 2 mM MgCl2, 2 mM CaCl2, 0.1% BSA; RNA pool 100 nM; PAI-1 captured on antibody-coated wells; 45 min; binding temperature not stated (PAI-1 capture at room temperature); high values mean tight binding.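 Further: Pool frequency after one selection round with this target divided by frequency before selection.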 The conditions noted are these: protein: recombinant; tags: N-terminal His6; structured_RNA; 2'-F pyrimidines.
PAI-1 wild type, active, sequence (P05121 24-402): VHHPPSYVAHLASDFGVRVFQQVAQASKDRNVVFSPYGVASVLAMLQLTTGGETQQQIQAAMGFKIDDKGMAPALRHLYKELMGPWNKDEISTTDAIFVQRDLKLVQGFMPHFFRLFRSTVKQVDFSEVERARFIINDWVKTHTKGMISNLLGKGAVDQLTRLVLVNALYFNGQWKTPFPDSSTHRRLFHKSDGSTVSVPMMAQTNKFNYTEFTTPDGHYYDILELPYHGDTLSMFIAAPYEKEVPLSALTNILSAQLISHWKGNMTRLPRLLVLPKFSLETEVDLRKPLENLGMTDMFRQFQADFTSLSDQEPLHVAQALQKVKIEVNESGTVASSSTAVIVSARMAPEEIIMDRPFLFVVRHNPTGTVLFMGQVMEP
For the sequence “GGGGCCACCAACGACAUUAAGUUUCGUCCGGAUCGUGCAAUCCGGUCUAUGUGGUUGAUAUAAAUAGUGCCCAUGGAUC”, the binding signal came to 4.02 enrichment factor.
The same measure for “GGGGCCACCAACGACAUUGUGCCAUGUAGAUCUUUAGGAGAUCGACCAGCAGUGUUGAUAUAAAUAGUGCCCAUGGAUC”: 0.57 enrichment factor; for “GGGGCCACCAACGACAUUGACCCGGUCACUUAUGUGGCCGAUAUCGUAGAUGCGUUGAUAUAAAUAGUGCCCAUGGAUC”: 0.2 enrichment factor.
Take “GGGGCCACCAACGACAUUCGUAACGUAGGGAGUAUUCCCGAUCAGAAUGUACAGUUGAUAUAAAUAGUGCCCAUGGAUC”: the binding signal is 0.36 enrichment factor.
The value for “GGGGCCACCAACGACAUUACACUGUAGCGAGCCAGACUCGCGACCAAAUGCGUUGAUAUAAAUAGUGCCCAUGGAUC” was 0.89 enrichment factor; that for “GGGGCCACCAACGACAUUGUCGUAGGCGUCAUAUUAUACUUACGCUGACCAAUGUUGAUAUAAAUAGUGCCCAUGGAUC” was 2.09 enrichment factor; that for “GGGGCCACCAACGACAUUGACUAGACAUGAUGUUGCAUGUCACCAUGUAAAAUGUUGAUAUAAAUAGUGCCCAUGGAUC” was 0.92 enrichment factor.
The same measure for “GGGGCCACCAACGACAUUCCUGCAACGUAGGCGCGUAAGCUCCGAUCAAGGAUGUUGAUAUAAAUAGUGCCCAUGGAUC”: 0.53 enrichment factor.
The value for “GGGGCCACCAACGACAUUCUCGAGAGAGACCUUCCUCGUUAUACGGGGAGUUCGUUGAUAUAAAUAGUGCCCAUGGAUC” was 0.56 enrichment factor.
In the case of “GGGGCCACCAACGACAUUUCCGUGAGGAUCUAUGUUGUGGAAAACAACAGUUCGUUGAUAUAAAUAGUGCCCAUGGAUC”, the binding signal is 1.09 enrichment factor.
The value for “GGGGCCACCAACGACAUUGACCAUGUAGGACUUAAAGUCUGACCACAAUGUGUGUUGAUAUAAAUAGUGCCCAUGGAUC” was 0.6 enrichment factor.
In the case of “GGGGCCACCAACGACAUUUCGCAGCUUCGUAGUACAGGCGCAAGUUGACACAUGUUGAUAUAAAUAGUGCCCAUGGAUC”, the binding signal amounted to 1.47 enrichment factor.
For “GGGGCCACCAACGACAUUCACCACGUAGUGAAACUUUCACGACUAGAAUGUAAGUUGAUAUAAAUAGUGCCCAUGGAUC”, the binding signal was 0.74 enrichment factor.
The value for “GGGGCCACCAACGACAUUCAGGCCGUAGGAUGUUAUAUCCGAUCCUGAUCUUCGUUGAUAUAAAUAGUGCCCAUGGAUC” was 1.4 enrichment factor; that for “GGGGCCACCAACGACAUUACAUACCGUAGGGCAGAUCGCCUGACUAGUAAUACGUUGAUAUAAAUAGUGCCCAUGGAUC” was 0.24 enrichment factor; that for “GGGGCCACCAACGACAUUCUACGUCGUAGUCGCUUAGCGAUGACCGUUAGAUGUUGAUAUAAAUAGUGCCCAUGGAUC” was 0.74 enrichment factor.
The value for “GGGGCCACCAACGACAUUACGUAGCAUGAUGAGUUUCUCGUCGGCGAUCAGUUGUUGAUAUAAAUAGUGCCCAUGGAUC” was 0.98 enrichment factor; that for “GGGGCCACCAACGACAUUGAACGUAAGGAGAGUGCGCUUACCGCACAAUGUUUGUUGAUAUAAAUAGUGCCCAUGGAUC” was 0.43 enrichment factor; that for “GGGGCCACCAACGACAUUACGUAGUUGCCUAAUAAAGGUAGCGAUUUGGAUUCGUUGAUAUAAAUAGUGCCCAUGGAUC” was 1.28 enrichment factor.
The same measure for “GGGGCCACCAACGACAUUACGUAGUUUGAGAUAGUUAACUCGAACGAUUAGUUGUUGAUAUAAAUAGUGCCCAUGGAUC”: 1.57 enrichment factor; for “GGGGCCACCAACGACAUUGACCCAUCUCGCGUUUCCGGGAUGACUAGUAGAAUGUUGAUAUAAAUAGUGCCCAUGGAUC”: 0.56 enrichment factor; for “GGGGCCACCAACGACAUUCUAAGUUCGUCCUACUUACUCUUGUAGGUCUGAAUGUUGAUAUAAAUAGUGCCCAUGGAUC”: 16.4 enrichment factor.
As for “GGGGCCACCAACGACAUUCAACGUGCACUGUAGCUGUACAAAGCGACCAACGUUGAUAUAAAUAGUGCCCAUGGAUC”, the binding signal came out at 6.23 enrichment factor.
The value for “GGGGCCACCAACGACAUUUGACAUCGUAGGCAAAAAAGCUGACUGUUCAGAUUGUUGAUAUAAAUAGUGCCCAUGGAUC” was 2.86 enrichment factor; that for “GGGGCCACCAACGACAUUACACUGUAGAGAAUACCCAAUUCUCGACUAGAUGCGUUGAUAUAAAUAGUGCCCAUGGAUC” was 0.74 enrichment factor; that for “GGGGCCACCAACGACAUUUGCGUAAGCAUCCUUCGAUGUACCACAUCGAGAUCGUUGAUAUAAAUAGUGCCCAUGGAUC” was 1.04 enrichment factor.
The value for “GGGGCCACCAACGACAUUUCGACUUGUAGACGAUAUUCGUCGACUCGAAGAGCGUUGAUAUAAAUAGUGCCCAUGGAUC” was 0.51 enrichment factor; that for “GGGGCCACCAACGACAUUGAGUCUAGACAAAAUUGUCUUAAGUUCGUCUUAAUGUUGAUAUAAAUAGUGCCCAUGGAUC” was 7.89 enrichment factor.
The same measure for “GGGGCCACCAACGACAUUGUCGUAGGACGUGAGUGUCUGACCGAUGUAGUUGGGUUGAUAUAAAUAGUGCCCAUGGAUC”: 0.65 enrichment factor.
